{
  "source": "PubChem BioAssay AID504437",
  "about": "(Emory University Molecular Libraries Screening Center, 2011)",
  "note": "The whole screen tested about 2,100 compounds, of which about 940 (45%) were called active.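 How the source made its calls: active means mean of three repeat readings of reporter signal inhibition above a set limit (cut at about 70% in these data); inactive means the rest.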 The set was probably picked from earlier hits. The sample as a whole holds a higher share of actives than the screen did.",
  "data": [
    {"assay": "retest of CHOP induction inhibitors, confirmation, cell-based (AID 504437);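 further: 0% = tunicamycin plus vehicle and 100% = wells lacking tunicamycin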", "details": "CHO-CHOP promoter luciferase reporter, tunicamycin-induced, luminescence; at 10 µM; active compounds read high", "values": [
      {"compound": "O=C(CSC1c2ccccc2-c2ccccc21)N/N=C/c1ccccc1", "inhibition": "70.5% (active)"},
      {"compound": "CCCCCCN=C(CC)c1c(O)n(CCCC)c(=O)[nH]c1=O", "inhibition": "118% (active)"}
    ]}
  ]
}
